# Measured values as given in PubChem BioAssay.
# Active and inactive are the calls of the source.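 How the source made its calls, unless noted: active means inhibition at or above 50% at 10 µM; inactive means inhibition below 50%.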
# Legend:
# [1] = inhibitors of TNFa-induced NFkB p65 translocation, primary screen, imaging, HUVEC, MLSMR starter and 10KST1 sets (AID 438;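 active means inhibition above 20% together with a positive visual image hit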;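 further: compound added about 3h40 before a 20 min TNFalpha stimulation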;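 on inhibition: signal is the nuclear over cytoplasmic p65 intensity ratio per well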); settings: HUVEC TNFa-induced p65 nuclear translocation; cell count: measured here: nuclei count (cytotoxicity indicator), at 2.08 µM; inhibition: at 2 µM, stronger effect = higher value, 0% TNFa-plus-vehicle, 100% no-TNFa wells
# [2] = reduction of polyQ htt aggregates in cells – imaging, exon1htt(103Q)mCFP cells, high-content imaging, primary screen (AID 483;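 active means visual image review flags a hit and inhibition of aggregation exceeds 20%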;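 further: compound exposure lasted 3 days before fixation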;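 on nuclei count: percent of the per-plate median nuclei count of sample wells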); settings: exon1htt(103Q)mCFP cell line, aggregate imaging, at 2 µM; inhibition of aggregation: stronger effect = higher value; nuclei count: measured here: cell count, toxicity
# [3] = endothelial E-selectin expression blockers – imaging, HUVEC, immunofluorescence, MLSMR starter and 10KST1 sets, primary screen (AID 487;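 active means visually confirmed hit in the image check and inhibition above 20%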;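 on inhibition: signal is fraction of cell area covered by stained E-selectin grains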;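 on nuclei count: 100% = median nuclei count of all wells on the same plate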); settings: HUVEC TNFalpha-induced E-selectin immunofluorescence imaging, at 2 µM; inhibition: stronger effect = higher value; nuclei count: measured here: cell number, toxicity
# [4] = biological target: Voltage-gated potassium channel subunit beta-2 (Rattus norvegicus) (UniProt P62483); experiment: inhibitors of rat Kvbeta2 reductase activity – biochemical, NADPH fluorescence, primary screen (AID 622;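 active means fluorescence slope higher than the sample average by over 3 SD, cut at about -0.22 in these data, passing the limit was not always enough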;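 further: slope of raw intensity against log time taken from 70 to 1610 s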); settings: recombinant KvBeta, 4-cyanobenzaldehyde reduction, at 10 µM, stronger effect = higher value
# [5] = biological target: Voltage-gated potassium channel subunit beta-2 (Rattus norvegicus) (UniProt P62483); experiment: enhancers of rat Kvbeta2 NADPH turnover – biochemical, NADPH fluorescence, primary screen (AID 623;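 active means NADPH fluorescence slope more negative than the mean of all samples by about 3 SD, 99.7% confidence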;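 further: fluorescence intensity change per second fitted from 20 to 320 s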); settings: Recombinant KvBeta, NADPH fluorescence decrease slope, 10 min; at 10 µM; stronger effect = lower value
# [6] = biological target: Alpha-2C adrenergic receptor (Homo sapiens) (UniProt P18825); experiment: compounds altering alpha2C-coupled GIRK flux – cell-based, HEK293 alpha2C/GIRK1/2, thallium flux, primary screen (AID 624;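 active means fluorescence slope after compound addition differing from the mean of all screened samples at 99.7% confidence, in either direction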;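 further: slope of fluorescence ratio to pre-addition baseline per second over 15 to 24 s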); settings: thallium flux BTC fluorescence, at 10 µM, actives lie on both sides
# [7] = blockers of RIG-like receptor reporter activation – cell-based, Sendai virus stimulus, luciferase, 10K MLSCN set, TLR/RLR signaling modifier project, primary screen (AID 602276); settings: HEK293 RL24 IRF3 luciferase reporter, at 10 µM, stronger effect = higher value;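 further: firefly luciferase from ISG56 promoter only with Renilla not read in this screen; 0% = Sendai virus plus DMSO and 100% = medium plus DMSO without virus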
# [8] = TLR3 IRF3 reporter activation blockers – cell-based, poly I:C stimulus, luciferase, 10K MLSCN set, primary screen (AID 602277;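 active means inhibition of the reporter signal at or above 50%; inactive means inhibition below 50%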); settings: HEK293-TLR3 RL24 IRF3 luciferase reporter, at 10 µM, stronger effect = higher value
# Sequence of Voltage-gated potassium channel subunit beta-2 (Rattus norvegicus) (P62483 whole entry, looked up): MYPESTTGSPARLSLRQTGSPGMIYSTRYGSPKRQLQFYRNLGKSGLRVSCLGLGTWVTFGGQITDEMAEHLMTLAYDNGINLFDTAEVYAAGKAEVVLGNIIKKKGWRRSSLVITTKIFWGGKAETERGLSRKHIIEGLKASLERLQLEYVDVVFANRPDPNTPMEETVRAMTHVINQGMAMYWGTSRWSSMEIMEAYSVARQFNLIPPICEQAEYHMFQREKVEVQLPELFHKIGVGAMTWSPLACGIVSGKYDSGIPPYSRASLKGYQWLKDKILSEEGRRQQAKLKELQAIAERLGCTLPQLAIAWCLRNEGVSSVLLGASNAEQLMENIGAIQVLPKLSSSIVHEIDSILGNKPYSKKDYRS
# Sequence of Alpha-2C adrenergic receptor (Homo sapiens) (P18825 whole entry, looked up): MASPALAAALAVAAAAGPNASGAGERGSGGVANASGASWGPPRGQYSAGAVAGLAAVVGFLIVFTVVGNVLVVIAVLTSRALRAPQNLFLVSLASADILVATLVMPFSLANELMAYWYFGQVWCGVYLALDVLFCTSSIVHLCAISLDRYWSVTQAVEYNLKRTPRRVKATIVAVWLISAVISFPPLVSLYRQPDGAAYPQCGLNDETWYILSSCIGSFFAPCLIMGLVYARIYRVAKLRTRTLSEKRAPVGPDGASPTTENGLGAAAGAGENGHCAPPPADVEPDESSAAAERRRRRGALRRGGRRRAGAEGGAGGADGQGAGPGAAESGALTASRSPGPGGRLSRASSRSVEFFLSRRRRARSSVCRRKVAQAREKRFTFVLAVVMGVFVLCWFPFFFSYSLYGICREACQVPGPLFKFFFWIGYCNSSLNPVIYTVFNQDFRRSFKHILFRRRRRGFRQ
Compound,cell count [1],inhibition [1],inhibition of aggregation [2],nuclei count [2] [%],inhibition [3],nuclei count [3] [%],fluorescence slope [4],NADPH fluorescence slope [5],slope [6],inhibition [7],inhibition [8]
O=C(c1cccc(C(=O)N2CCN(c3ccc(F)cc3)CC2)c1)N1CCN(c2ccc(F)cc2)CC1,692,1.5% (inactive),-21.7% (inactive),68.1,-6.5% (inactive),92.8,-0.438 (inactive),-9.2e-05 (inactive),0.006 (inactive),-6.05% (inactive),-5.26% (inactive)
COCCNC(=O)CN1CCC(NC(=O)Nc2ccc(C(F)(F)F)cc2)CC1,515,0.8% (inactive),-24.7% (inactive),70.9,-85% (inactive),96.8,-0.296 (inactive),-4.5e-05 (inactive),0.0053 (inactive),5.43% (inactive),3.51% (inactive)
Cc1ccccc1NC(=O)C1CCCN(S(=O)(=O)c2cccc3cccnc23)C1 (stereo unspecified),613,6.8% (inactive),21% (inactive),71.1,-45.4% (inactive),112,-0.554 (inactive),1.2e-05 (inactive),0.00703 (inactive),1.01% (inactive),13.7% (inactive)
CC1=C/C(=C/N(C)c2ccccc2)C(=O)S1,582,-3.5% (inactive),-10.1% (inactive),97.7,31.4% (inactive),88.1,-0.61 (inactive),1.5e-05 (inactive),0.0049 (inactive),-17.2% (inactive),-17% (inactive)
CC(=O)N1CCN(S(=O)(=O)c2ccc(S(=O)(=O)NCC(C)C)cc2)CC1,641,1.6% (inactive),5.2% (inactive),102,-10.2% (inactive),110,-0.399 (inactive),-3.9e-05 (inactive),0.00517 (inactive),14.8% (inactive),12.6% (inactive)
CN1C(=O)C(O)(CC(=O)c2ccc3c(c2)OCO3)c2ccccc21 (stereo unspecified),340,6% (inactive),-7.9% (inactive),105,-11.1% (inactive),108,-0.457 (inactive),6.3e-06 (inactive),0.00347 (inactive),4.81% (inactive),32.2% (inactive)
COc1ccc(C2=CC(=O)OC3(CCCCC3)O2)cc1,390,-5.3% (inactive),-4.6% (inactive),99.3,-152% (inactive),115,-0.475 (inactive),-8.9e-05 (inactive),0.0046 (inactive),13% (inactive),22.7% (inactive)
CN(C(=O)C1CCOC1)c1nnc(-c2cccnc2)s1 (stereo unspecified),745,-12.4% (inactive),15.3% (inactive),67.6,-41.7% (inactive),116,-0.502 (inactive),-1.1e-05 (inactive),0.0059 (inactive),-22% (inactive),-24.2% (inactive)
Cc1cc(C)c(C(=O)Nc2ccc(S(=O)(=O)Nc3onc(C)c3C)cc2)c(C)c1,680,0.3% (inactive),-6.2% (inactive),113,-36.9% (inactive),114,-0.493 (inactive),-2.1e-05 (inactive),0.00709 (inactive),18.6% (inactive),22.1% (inactive)
O=C(NCc1cccs1)C1CC(c2ccccc2O)=NO1 (stereo unspecified),347,1.7% (inactive),-11.8% (inactive),104,-122% (inactive),108,-0.601 (inactive),-2.2e-05 (inactive),0.00342 (inactive),12.7% (inactive),67.7% (active)
COc1ccc(C)cc1NC(=O)c1nc2nc(C)cc(C)n2n1,471,3.8% (inactive),5.2% (inactive),98.1,-23.4% (inactive),124,-0.297 (inactive),1.4e-06 (inactive),0.00674 (inactive),18.5% (inactive),9.03% (inactive)
CCOC(=O)C1CCN(c2c(NC3CCCCCCC3)c(=O)c2=O)CC1,897,2.8% (inactive),-6.4% (inactive),103,-53.1% (inactive),118,-0.575 (inactive),-4.2e-05 (inactive),0.00631 (inactive),9.6% (inactive),32.7% (inactive)
COC(=O)C1=C(N)OC2=C(C(=O)CCC2)C1c1cccs1 (stereo unspecified),491,3.2% (inactive),27.3% (inactive),52,44.1% (inactive),103,-0.49 (inactive),-3.8e-05 (inactive),0.00743 (inactive),2.58% (inactive),21.7% (inactive)
CCOC(=O)CN1CC23C=CC(O2)C(C(=O)NCc2ccc(F)cc2)C3C1=O (stereo unspecified),572,-2% (inactive),15.7% (inactive),106,-142% (inactive),131,-0.589 (inactive),-1.1e-05 (inactive),0.00638 (inactive),14% (inactive),27.7% (inactive)
O=C(CSc1nnnn1C1CCCC1)N1CCN(C(=O)c2ccco2)CC1,367,-10.3% (inactive),2% (inactive),105,-54.2% (inactive),107,-0.483 (inactive),-2.2e-05 (inactive),0.00599 (inactive),-2.14% (inactive),16.4% (inactive)
Cc1c(NC(=O)c2ccc(COc3ccc4ccccc4c3)o2)c(=O)n(-c2ccccc2)n1C,417,2.2% (inactive),1.1% (inactive),101,-55.3% (inactive),109,-0.598 (inactive),-2.6e-05 (inactive),0.0029 (inactive),-13.4% (inactive),-61.2% (inactive)
O=C(CCc1ccc(S(=O)(=O)N2CCOCC2)cc1)NCCc1ccccn1,709,3.1% (inactive),-8% (inactive),104,-158% (inactive),144,-0.568 (inactive),1.5e-05 (inactive),0.00601 (inactive),-4.86% (inactive),1.41% (inactive)
CCn1nnnc1SCC(=O)Nc1nc(-c2cccs2)cs1,327,-8.9% (inactive),9.4% (inactive),100,-63.9% (inactive),104,-0.491 (inactive),-4.6e-05 (inactive),0.00497 (inactive),15.8% (inactive),20.5% (inactive)
Cc1ccc(NC(=O)CCC(=O)OCC(F)(F)C(F)F)cc1,551,-2.4% (inactive),2% (inactive),69.2,-2.3% (inactive),91.8,-0.454 (inactive),6.2e-06 (inactive),0.00371 (inactive),3.35% (inactive),35.3% (inactive)
CCCn1c(SCC(=O)NC(C)(C)C)nnc1C(C)C,603,-6.3% (inactive),6.5% (inactive),102,19.4% (inactive),99.9,-0.537 (inactive),-0.000121 (inactive),0.00641 (inactive),13% (inactive),23.2% (inactive)
CCOC(=O)C(C)C1(O)c2ccccc2-c2ncccc21 (stereo unspecified),316,4.9% (inactive),-6.7% (inactive),117,6.6% (inactive),97.7,-0.296 (inactive),-6.5e-05 (inactive),0.00533 (inactive),4.67% (inactive),8.95% (inactive)
CCc1nccn1S(=O)(=O)c1ccc(C)c(C)c1,603,-11.5% (inactive),7% (inactive),94,-33% (inactive),117,-0.618 (inactive),-5.2e-05 (inactive),0.00545 (inactive),7.1% (inactive),12.9% (inactive)
COc1ccc(-c2c3c(=O)n(C)c(=O)n(C)c3cn2-c2cccc(OC)c2)cc1,430,5.2% (inactive),5.3% (inactive),110,-50.3% (inactive),99.9,-0.605 (inactive),6.5e-06 (inactive),0.00638 (inactive),-0.838% (inactive),0.686% (inactive)
COc1cc(C2C(C#N)=C(C)NC3=C2C(=O)CC(C)(C)C3)ccc1O (stereo unspecified),422,-1.9% (inactive),1% (inactive),103,-15.6% (inactive),103,-0.453 (inactive),-2e-05 (inactive),0.00555 (inactive),8.2% (inactive),16.9% (inactive)
CCOC(=O)c1cc2c(=O)n3ccccc3nc2n(CCCOC)c1=NC(=O)C(C)(C)C,656,2.6% (inactive),39.3% (active),86.8,-203% (inactive),95.3,-0.348 (inactive),7.9e-06 (inactive),0.00456 (inactive),7.96% (inactive),16.3% (inactive)
Cc1c(NC(=O)C(C)Oc2ncnc3ccccc23)c(=O)n(-c2ccccc2)n1C (stereo unspecified),547,-1.7% (inactive),-8.5% (inactive),78,-5.8% (inactive),111,-0.506 (inactive),-5e-05 (inactive),0.00757 (inactive),-7.59% (inactive),19.3% (inactive)
